Compound activity from PubChem BioAssay.
SRC3 inh = human NCOA3 inhibition. 360,000 tested, 0.17% active. Q9Y6Q9. inhibition, % at 3.6 µM. AID 588352. HEK293 GAL4-SRC3 luciferase reporter, luminescence;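 active = inhibition above a per-campaign cutoff, the mean of all compounds plus 3 SD, cut at about 60% in these data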;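 also: 0% = DMSO-treated cells and 100% = gossypol-treated cells at 36 µM; higher means less SRC3-driven luciferase light from the GAL4 reporter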
NR2F2 inh = NR2F2 (human) inhibition, primary screen; HEK293T NGFI-A luciferase reporter, luminescence; 370,000 tested, 0.7% active; AID 686940; inhibition, % at 8.6 µM;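 active = inhibition above a per-plate cutoff, mean inhibition of test wells between control levels plus 3 SD, cut at about 38% in these data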;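 also: cells cotransfected with COUP-TFII expression vector driving the NGFI-A reporter; 0% = median of COUP-TF2 test wells and 100% = reporter-only cells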
NCOA1 inh = human NCOA1 inhibition. Q15788. HEK293 GAL4-SRC1 luciferase reporter, luminescence. inhibition, % at 3.6 µM. 360,000 tested, 0.12% active. AID 588354;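 active = inhibition above the campaign mean plus 3 SD, with each screening campaign given its own cutoff, cut at about 60% in these data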;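 also: 0% = DMSO treated cells and 100% = gossypol at 36 µM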
NR5A2 inv ag = inverse agonists of human LRH-1 (NR5A2). O00482. HEK293T StAR-luciferase reporter, LRH-1 transfected, 24 h. inhibition, % at 3.6 µM. 360,000 tested, 0.13% active. AID 602396;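 active = inhibition above the mean inhibition of all tested compounds plus 3 SD, cut at about 73% in these data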;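 also: 0% = DMSO wells and 100% = reporter-only cells lacking LRH-1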
Target sequence (O00482 whole entry, looked up): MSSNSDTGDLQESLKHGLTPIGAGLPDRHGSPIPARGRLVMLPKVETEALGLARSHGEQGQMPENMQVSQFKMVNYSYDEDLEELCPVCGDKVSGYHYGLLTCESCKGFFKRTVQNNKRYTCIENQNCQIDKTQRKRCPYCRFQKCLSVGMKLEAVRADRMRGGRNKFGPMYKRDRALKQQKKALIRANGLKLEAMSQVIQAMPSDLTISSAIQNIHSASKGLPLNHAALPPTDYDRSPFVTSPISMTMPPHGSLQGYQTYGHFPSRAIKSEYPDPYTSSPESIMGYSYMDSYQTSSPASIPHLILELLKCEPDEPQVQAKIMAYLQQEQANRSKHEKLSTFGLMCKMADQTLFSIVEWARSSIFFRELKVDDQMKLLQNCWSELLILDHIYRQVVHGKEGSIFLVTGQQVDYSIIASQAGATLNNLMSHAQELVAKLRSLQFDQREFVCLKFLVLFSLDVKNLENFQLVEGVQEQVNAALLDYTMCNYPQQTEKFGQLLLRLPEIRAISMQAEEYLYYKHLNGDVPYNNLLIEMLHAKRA
SRC2 inh = inhibits human steroid receptor coactivator 2 | HEK293 GAL4-SRC2 luciferase reporter, luminescence | 370,000 tested, 0.17% active | Q15596 | AID 651957 | inhibition, % at 9 µM;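 active = inhibition above the mean inhibition of all tested compounds plus 3 SD, set per campaign, cut at about 52% in these data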;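 also: 0% = DMSO treated cells and 100% = cells given Gossypol at 36 µM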
VP16 Luc counter = inhibits VP16 reporter, flagging COUP-TFII antagonist hits; shares compounds with NR2F2 inh; HEK293 Gal4-VP16 luciferase reporter, luminescence; inhibition, % at 8.5 µM; 2,500 tested, 25% active; AID 687007; in the data active = inhibition above about 13%
COUP-TFII conf = confirmation of human COUP-TFII (NR2F2) inhibitors | HEK293 NGFI-A luciferase reporter, luminescence | inhibition, % at 8.5 µM | 2,500 tested, 45% active | shares compounds with NR2F2 inh | AID 687008;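 active = mean inhibition over three repeats above a set limit taken from the earlier primary screen, cut at about 38% in these data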;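 also: 100% = cells given the luciferase reporter alone without the COUP-TF2 vector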
Active calls of the source: *. Compounds with a hit are over-represented: about 0.84% of the library has one in this group of screens.

How did CCn1c(SCC(=O)Nc2nc(-c3ccc(C)cc3)cs2)nnc1-c1ccccc1 do in these assays?
SRC3 inh: 5.1; NR2F2 inh: -15.7; NCOA1 inh: 1.1; NR5A2 inv ag: 4.6; SRC2 inh: -15.4

How did CC(Sc1nnc2c(n1)[nH]c1ccccc12)C(=O)NC1CCCCC1 (centres undefined) do in these assays?
SRC3 inh: 10.3; NR2F2 inh: 0.1; NCOA1 inh: 8.6; NR5A2 inv ag: 6.6; SRC2 inh: -14.9

How did O=C(Nc1ccc(F)cc1)Nc1cc(OCC(F)(F)F)cc(OCC(F)(F)F)c1 do in these assays?
SRC3 inh: 61.4; NR2F2 inh: 76.0*; NCOA1 inh: -12.1; NR5A2 inv ag: 47.5; SRC2 inh: 6.8; VP16 Luc counter: 17.2*; COUP-TFII conf: 79.1*

How did CCN1/C(=C/c2ccc3cc(C)ccc3[n+]2C)Sc2ccc3sccc3c21 do in these assays?
SRC3 inh: 32.9; NR2F2 inh: 38.1*; NCOA1 inh: 15.6; NR5A2 inv ag: 38.8; SRC2 inh: -41.9; VP16 Luc counter: 5.3; COUP-TFII conf: 12.0

How did CCCCCn1c2c(c(=N)c3ccccc31)CCC2 do in these assays?
SRC3 inh: 49.8; NR2F2 inh: 66.1*; NCOA1 inh: 33.5; NR5A2 inv ag: 61.2; SRC2 inh: 24.7; VP16 Luc counter: 14.4*; COUP-TFII conf: 54.1*

Results for C=C1C(=O)O[C@@H]2C[C@@H](C)[C@@H]3C=CC(=O)[C@@]3(C)[C@@H](OC(C)=O)[C@H]12 ?
NR2F2 inh: 85.9*; SRC2 inh: 82.9*; VP16 Luc counter: 94.0*; COUP-TFII conf: 105.3*

How did COc1ccccc1N1CCN(C(=O)CCC(=O)N2CCN(c3ccc(F)cc3)CC2)CC1 do in these assays?
SRC3 inh: 13.0; NR2F2 inh: 39.8*; NCOA1 inh: 15.5; NR5A2 inv ag: 0.6; SRC2 inh: 14.0; VP16 Luc counter: -4.3; COUP-TFII conf: 5.0

How did CC(C)c1ccc(C(=O)Nc2ccc(CN3CCOCC3)cc2)cc1 do in these assays?
SRC3 inh: 15.5; NR2F2 inh: 38.3*; NCOA1 inh: 3.5; NR5A2 inv ag: 3.9; SRC2 inh: -17.1; VP16 Luc counter: -37.5; COUP-TFII conf: 5.9

How did CS(=O)(=O)Nc1ccc(N2CCN(c3ccc(C(F)(F)F)cn3)CC2)nc1 do in these assays?
SRC3 inh: 13.8; NR2F2 inh: 43.1*; NCOA1 inh: 1.1; NR5A2 inv ag: 8.7; SRC2 inh: 15.8; VP16 Luc counter: -2.5; COUP-TFII conf: 10.7

How did CN(c1ccccc1)S(=O)(=O)c1ccc(Cl)nc1 do in these assays?
SRC3 inh: 17.7; NR2F2 inh: 14.6; NCOA1 inh: 7.7; NR5A2 inv ag: 5.0; SRC2 inh: -54.9

How did COCc1[nH]nc2c1C(c1cccc(C(F)(F)F)c1)N(c1ccccc1)C2=O (centres undefined) do in these assays?
NR2F2 inh: 2.3; SRC2 inh: -14.0

Results for COc1cccc(CN2C(=O)C(C)N(C(=O)c3ccccc3)c3ccccc32)c1 (centres undefined) ?
SRC3 inh: 29.0; NR2F2 inh: 53.5*; NCOA1 inh: 21.6; NR5A2 inv ag: 2.3; SRC2 inh: 9.8; VP16 Luc counter: 0.1; COUP-TFII conf: 29.9

How did COC(=O)C[C@H]1CC[C@H]2[C@@H](COc3ccc(NC(=O)Nc4ccccc4)cc3C(=O)N2C)O1 do in these assays?
NR2F2 inh: -3.7; SRC2 inh: 5.3

How did CCn1c2c(c(=N)c3c1CCC3)CCCC2 do in these assays?
SRC3 inh: -15.1; NR2F2 inh: 14.7; NCOA1 inh: -2.2; NR5A2 inv ag: -1.7; SRC2 inh: -10.6

Results for Cc1cc(C(=O)CSc2nc3ccccc3[nH]2)c(C)n1CC1CCCO1 (centres undefined) ?
SRC3 inh: 72.8*; NR2F2 inh: 80.3*; NCOA1 inh: 48.0; NR5A2 inv ag: 46.0; SRC2 inh: 63.1*; VP16 Luc counter: 33.6*; COUP-TFII conf: 87.7*

How did COC(=O)c1cc2c(c3c4cc(F)ccc4n(S(=O)(=O)c4cccc(C)c4)c13)C(=O)N(Cc1ccc(N(C)C)cc1)C2 do in these assays?
NR2F2 inh: 9.7; SRC2 inh: -7.3

What do the screens show for `COc1ccc([C@H]2CC(=O)C=C(c3ccnc4ccc(Cl)cc34)C2)cc1`?
SRC3 inh: 21.7; NR2F2 inh: 68.9*; NCOA1 inh: 30.7; NR5A2 inv ag: 21.1; SRC2 inh: -15.7; VP16 Luc counter: 11.9; COUP-TFII conf: 64.9*

How did CN(C)c1ccc(/C=C/c2nc3ccccc3s2)cc1 do in these assays?
SRC3 inh: 64.4*; NR2F2 inh: 68.6*; NCOA1 inh: 55.6; NR5A2 inv ag: 40.7; SRC2 inh: 53.5*; VP16 Luc counter: 51.6*; COUP-TFII conf: 81.8*

How did CCN(CC)S(=O)(=O)c1ccc(/C=C/C(=O)Nc2ccc(F)cc2F)cc1 do in these assays?
SRC3 inh: 6.2; NR2F2 inh: 49.8*; NCOA1 inh: -16.7; NR5A2 inv ag: -4.4; SRC2 inh: -11.4; VP16 Luc counter: -33.6; COUP-TFII conf: 28.2

How did COc1cc(CNc2ncnc3c2[nH]c2ccc(C)cc23)cc(OC)c1 do in these assays?
SRC3 inh: 15.6; NR2F2 inh: 33.2; NCOA1 inh: 14.8; NR5A2 inv ag: 11.4; SRC2 inh: 5.5

How did CCN(CC(=O)Nc1ccc(NC(C)=O)cc1)C(=O)c1ccc(COc2ccc(C(C)(C)C)cc2)cc1 do in these assays?
SRC3 inh: -19.1; NR2F2 inh: 51.4*; NCOA1 inh: -11.9; NR5A2 inv ag: -56.8; SRC2 inh: 19.6; VP16 Luc counter: -13.1; COUP-TFII conf: 37.9*

How did O=C(Cc1ccc(Cl)cc1Cl)Nc1ccncc1Cl do in these assays?
SRC3 inh: 21.4; NR2F2 inh: 40.4*; NCOA1 inh: 26.7; NR5A2 inv ag: 60.2; SRC2 inh: 21.4; VP16 Luc counter: 4.9; COUP-TFII conf: 42.2*

How did NC(=O)c1sc2nc3c(c(-c4cccs4)c2c1N)CCCCC3 do in these assays?
SRC3 inh: 66.5*; NR2F2 inh: 43.1*; NCOA1 inh: 68.7*; NR5A2 inv ag: 14.0; SRC2 inh: 46.5; VP16 Luc counter: 13.9*; COUP-TFII conf: 31.6

Results for COC(=O)c1ccc(N2C(c3ccsc3)=Cc3cc4c(cc3C2CC(=O)c2ccco2)OCO4)cc1 (centres undefined) ?
NR2F2 inh: 43.0*; NR5A2 inv ag: 28.0; SRC2 inh: 22.8; VP16 Luc counter: -0.9; COUP-TFII conf: 7.6
